From PubChem BioAssay (NCATS) come the findings set out here.

Values without a mark were called inactive. The source made the active and inactive calls. Calls follow the shape of the full dose curve. Where a SMILES comes first, the peptide text is derived from it. Bridges are numbered along the chain shown (N, C = ends). [ ]: non-standard residue; d: D form. The star is where a group is joined. X1 = CCC(C)C(N)C1=NC(C(=O)*)CS1; dOrn = NCCC[C@@H](N)C(=O)O
Potency is read from the fitted curve at half-maximal effect.

One test is described as follows: qHTS drug screen for cell cycle checkpoint inhibitors in PARPi-resistant BRCA-mutant ovarian cancer cell lines. (AID 1963452). The following applies: PEO1/OlaR viability, CellTiter-Glo luminescence, 96 h. In short, it runs like this: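 PEO1, PEO4 and PEO1/OlaR ovarian cancer cells, 600 per well, exposed 96 h at 37C to a dilution series. Viability read by CellTiter-Glo luminescence, normalized to DMSO and empty wells; activity summarized as Z-AUC.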
A general note: In qHTS, concentration-response curves come from the screen itself.
Regarding `CC(=O)c1cnc2ccc(-c3cc(Cl)c(O)c(Cl)c3)nc2c1NC1CCC(CN(C)C)CC1` (stereo not drawn), the Potency is 252 nM (active).

For the compound `CCCCC(=O)OCC(=O)[C@]1(O)Cc2c(O)c3c(c(O)c2[C@@H](O[C@H]2C[C@H](NC(=O)C(F)(F)F)[C@H](O)[C@H](C)O2)C1)C(=O)c1c(OC)cccc1C3=O`, the Potency was 549 nM (active).

Turning to `COc1cc(N2CCC(N(C)C)CC2)ccc1Nc1ncc(Cl)c(Nc2ccccc2P(C)(C)=O)n1`, the Potency was 436 nM (active).

In the case of `NS(=O)(=O)OC[C@@H]1C[C@@H](n2ccc3c(N[C@H]4CCc5ccccc54)ncnc32)C[C@@H]1O`, the Potency is 347 nM (active).

On to `CC(C)Nc1cc(-c2c[nH]c(C(=O)N[C@H](CO)c3cccc(Cl)c3)c2)c(Cl)cn1`, for which the Potency is 8710 nM (active).

Still in this test, the particulars now being: PEO1/OlaR viability, CellTiter-Glo luminescence, 96 h; stronger effect = lower value.
`CN(NC(=O)CC(=O)NN(C)C(=S)c1ccccc1)C(=S)c1ccccc1`: the Z-AUC is 1.67.

For `CCOc1cc2ncc(C#N)c(Nc3ccc(OCc4ccccn4)c(Cl)c3)c2cc1NC(=O)/C=C/CN(C)C`, the Z-AUC was 0.57.

As to `Cc1cccc(-c2[nH]c(CNc3ccccc3F)nc2-c2ccc3ncnn3c2)n1`, the Z-AUC was -0.298.

Consider `OC[C@H]1O[C@@H](Oc2cc(O)cc(/C=C/c3ccc(O)cc3)c2)[C@H](O)[C@@H](O)[C@@H]1O`, for which the Z-AUC is 1.9.

Consider `O=C(O)C[C@H](O)C[C@H](O)/C=C/c1c(C2CC2)nc2ccccc2c1-c1ccc(F)cc1`, for which the Z-AUC is -0.947.

Turning to `CC1(C)O[C@@H]2C[C@H]3[C@@H]4CCC5=CC(=O)C=C[C@]5(C)[C@H]4[C@@H](O)C[C@]3(C)[C@]2(C(=O)CO)O1`, the Z-AUC is 0.315.

Turning to `COc1ncc(-c2ccc3c(Nc4cc(Oc5cc(F)cc(F)c5)cc(C(=O)O)c4)c(S(=O)(=O)NC4CC4)cnc3c2)c(OC)n1`, the Z-AUC is -0.517.

Consider `CN(C)c1cccc(-c2c3c(=O)n(-c4ccccc4Cl)[nH]c3cc(=O)n2C)c1`, for which the Z-AUC is -0.625.

On to `CN1CC[C@@H](NC(=O)Nc2ccc(C#N)cc2)C[C@@H]1c1nc2ccccc2[nH]1`, for which the Z-AUC is -0.312.

Regarding `Cc1cc(Nc2ncc(Cl)c(Nc3ccccc3S(=O)(=O)C(C)C)n2)c(OC(C)C)cc1C1CCNCC1`, the Z-AUC is -1.77.

On to `CC(C)C(=O)OCC(=O)[C@@]12O[C@H](C3CCCCC3)O[C@@H]1C[C@H]1[C@@H]3CCC4=CC(=O)C=C[C@]4(C)[C@H]3[C@@H](O)C[C@@]12C`, for which the Z-AUC was -0.223.

Regarding `CC1=C(/C=C/C(C)=C/C=C/C(C)=C/C=C/C=C(C)/C=C/C=C(C)/C=C/C2=C(C)CCCC2(C)C)C(C)(C)CCC1`, the Z-AUC was 1.77.

Consider `N#Cc1ccnc(N2C(=O)CC[C@H]2C(=O)N(c2cncc(F)c2)[C@H](C(=O)NC2CC(F)(F)C2)c2ccccc2Cl)c1`, for which the Z-AUC was 1.18.

As for `CCN(c1cc(C#CCN2CCOCC2)cc(C(=O)NCc2c(C)cc(C)[nH]c2=O)c1C)C1CCC(N(C)CCOC)CC1` (stereo not drawn), the Z-AUC is 0.159.

As for `CCC(C)C(N)C1=NC(C(=O)N[C@@H](CC(C)C)C(=O)N[C@H](CCC(=O)O)C(=O)N[C@H](C(=O)N[C@H]2CCCCNC(=O)[C@H](CC(N)=O)NC(=O)[C@@H](CC(=O)O)NC(=O)[C@H](Cc3cnc[nH]3)NC(=O)[C@@H](Cc3ccccc3)NC(=O)[C@H]([C@@H](C)CC)NC(=O)[C@@H](CCCN)NC2=O)[C@@H](C)CC)CS1` (stereo partly drawn) (X1-L[dE]IK[dOrn]I[dF]H[dD]N; lactam 4-C), the Z-AUC was 0.134.

In the case of `C[C@@H]1CCN(C(=O)CC#N)C[C@@H]1N(C)c1ncnc2[nH]ccc12`, the Z-AUC was 1.14.

For `OCc1ccccc1O[C@@H]1O[C@H](CO)[C@@H](O)[C@H](O)[C@H]1O`, the Z-AUC was 1.58.

As to `C[C@H]1CN(C[C@H](Cc2ccccc2)C(=O)NCC(=O)O)CC[C@@]1(C)c1cccc(O)c1`, the Z-AUC is -0.66.

In the case of `CNC(=O)c1ccc(Nc2ncc(C(F)(F)F)c(NCc3nccnc3N(C)S(C)(=O)=O)n2)cc1`, the Z-AUC was -0.202.

Regarding `Nc1ccn([C@@H]2C(F)=C(CO)[C@@H](O)[C@H]2O)c(=O)n1`, the Z-AUC was 0.41.

Take `O=C(O)c1ccc(CCCc2ccc(OCCc3ccc(F)cc3)cc2)o1`: the Z-AUC was 0.294.

On to `COc1cc(N2CCC(O)CC2)ccc1Nc1cc(Nc2ccccc2S(=O)(=O)C(C)C)c2cc[nH]c2n1`, for which the Z-AUC is 0.976.

Turning to `Cc1cc(C)cc(NC(=O)Cc2ccc(OC(C)(C)C(=O)O)cc2)c1`, the Z-AUC is -0.433.

`O=C(C1CC1)N1CC[C@@H](Cc2n[nH]c(=O)n2-c2ccc(-c3ccc4occc4c3)cc2)C1`: the Z-AUC is 1.31.

In the case of `CCOC(=O)c1ccnc(CNCC(=O)N(CC)CCN(C)C)c1`, the Z-AUC was 1.38.

Regarding `Cc1nn(C)c2c1C(c1ccc(C(F)(F)F)cc1)C(C#N)=C(N)O2` (stereo not drawn), the Z-AUC is 0.183.

As for `OC[C@H]1O[C@@H](n2cnc3c2NC=NC[C@H]3O)C[C@@H]1O`, the Z-AUC is -0.043.

On to `C[C@H]1[C@H](C)CC[C@]2(C(=O)O)CC[C@]3(C)C(=CC[C@@H]4[C@@]5(C)C[C@@H](O)[C@H](O)[C@@](C)(CO)[C@@H]5CC[C@]43C)[C@H]12`, for which the Z-AUC is 1.03.
